Reference: PubChem BioAssay AID493168 (National Center for Advancing Translational Sciences (NCATS), 2011)
Inconclusive results are not listed. Entries that show only a call come without a potency. Calls of active or inactive are those of the source. The call rests on the fitted dose curve; in most records, active means well fitted inhibition curve with a large enough effect; inconclusive means small, poorly fitted or top-dose-only effect, or effect the other way; inactive means flat fitted curve, though single readings scatter.

Biological target: Ubiquitin carboxyl-terminal hydrolase 2 (Homo sapiens) (UniProt O75604)
Assay: Confirmation Assay for Inhibitors of Ubiquitin-specific Protease USP2a Using CHOP2 as the Reporter; further: nearly all actives have a fitted effect of over 55% in size
In short: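 Ub-CHOP2 cleavage coupled to reporter activation was read by fluorescence after 60 min at RT, with 25 nM final Ub-CHOP2 and substrate. Enzyme (10 nM final USP2 core) first sat 30 min with compound; data were normalized to NEM and fitted to concentration-response curves.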
Potency means the concentration at half of the fitted maximal effect.

Ubiquitin carboxyl-terminal hydrolase 2 (Homo sapiens), sequence (O75604 whole entry, looked up): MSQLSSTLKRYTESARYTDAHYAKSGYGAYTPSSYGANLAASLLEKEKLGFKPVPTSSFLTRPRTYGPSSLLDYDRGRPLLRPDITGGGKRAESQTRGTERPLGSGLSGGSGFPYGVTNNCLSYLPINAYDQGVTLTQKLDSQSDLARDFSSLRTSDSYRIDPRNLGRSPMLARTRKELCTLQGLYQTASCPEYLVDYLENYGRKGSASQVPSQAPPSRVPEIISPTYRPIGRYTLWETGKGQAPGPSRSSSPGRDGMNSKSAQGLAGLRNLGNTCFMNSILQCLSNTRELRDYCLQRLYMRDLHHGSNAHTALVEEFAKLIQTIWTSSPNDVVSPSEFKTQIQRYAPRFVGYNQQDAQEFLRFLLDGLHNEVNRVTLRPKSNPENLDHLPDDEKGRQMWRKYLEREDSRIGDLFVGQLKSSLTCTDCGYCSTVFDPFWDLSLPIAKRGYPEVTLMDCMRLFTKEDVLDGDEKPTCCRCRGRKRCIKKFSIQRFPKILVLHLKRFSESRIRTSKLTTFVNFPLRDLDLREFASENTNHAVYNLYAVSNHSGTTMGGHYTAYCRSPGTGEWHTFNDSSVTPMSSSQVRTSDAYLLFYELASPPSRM

| SMILES | Potency |
| --- | --- |
| CC1CCCCN1CCNC(=O)c1cnn2ccccc12 (stereo not drawn) | inactive |
| Cc1nn(C)cc1CNC(=O)c1ccc(Br)o1 | inactive |
| CCOC(=O)Nc1ccc(S(=O)(=O)Nc2cc(C)nc(C)n2)cc1 | inactive |
| CC(=O)c1cccc(NC(=O)C(C)OC(=O)c2cc(=O)[nH]c3ccccc23)c1 (stereo not drawn) | 6.56 µM (active) |
| COc1ccc(CN(Cc2cc3cc(C)ccc3[nH]c2=O)C(=O)N(C)C)cc1 | inactive |
| CCn1nc(C(=O)N[C@@H](CCSC)c2nc3ccccc3[nH]2)c2ccccc2c1=O | inactive |
| c1ccc(Nc2c3c(nc4ncnn24)CCC3)cc1 | inactive |
| Cc1ccc(NC(=O)CSc2nnc(COc3ccc(C#N)cc3)n2-c2ccccc2)cc1C | inactive |
| CCn1nnnc1SCC(=O)Nc1cccc(C)n1 | inactive |
| COC(=O)c1c(N2C(=O)CCC2=O)sc2c1CCCC2 | inactive |
| COc1ccc(OC)c(NC(=O)CSc2nc(O)cc(=O)n2CC(C)C)c1 | inactive |
| O=C1CC(Nc2ccc(N3CCOCC3)cc2)C(=O)N1c1cccc(C(F)(F)F)c1 (stereo not drawn) | inactive |
| CCN1C(=O)CSc2ccc(C(=O)NC3CCCCC3)cc21 | inactive |
| CC(=O)Nc1ccc(NC(=O)[C@@H](NC(=O)c2cccc(C)c2)C(C)C)cc1 | inactive |
| O=C1CC(c2ccc(Cl)cc2)SC(N(c2ccccc2)c2ccccc2)=N1 (stereo not drawn) | inactive |
| COc1cc(C(=O)OCC(=O)Nc2c(F)c(F)c(F)c(F)c2F)cc(OC)c1OC | inactive |
| Cc1onc(-c2ccccc2)c1C(=O)N1CCN(C)CC1 | inactive |
| CCCCOC1(c2ccccc2)NC(=S)NN=C1c1ccccc1 (stereo not drawn) | inactive |
